Screening data deposited in PubChem by Johns Hopkins Ion Channel Center.
An excerpt weighted towards active compounds, which were near 1.6% of everything screened.
KCNQ2 pot: potentiators of rat KCNQ2 potassium channel | O88943 | CHO-K1 KCNQ2, FluxOR thallium flux fluorescence; active compounds read high | B-score at 10 µM | actives 0.54% (n = 310,000);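 active = fluorescence ratio B-score at least 3 SD of library B-scores, with initial fluorescence B-score within 3 of them, cut at about 5.3 in these data; same plate scores as AID 2156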;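 also: B-score of peak minus minimum over baseline fluorescence ratio after K+ and Tl+ stimulus; positive B-score means potentiation of KCNQ2 with more thallium influx and brighter signal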
KCNQ2 inh: KCNQ2 (rat) channel inhibition; B-score at 10 µM; actives 1.1% (n = 310,000); CHO-K1 KCNQ2, FluxOR thallium flux, 20 min; active compounds read low; O88943;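 active = fluorescence ratio B-score at most minus 3 library SDs, with starting brightness B-score within 2 library SDs, cut at about -5.5 in these data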
The depositor's hits bear a star; i = inactive; nt = no result shown.

SMILES	KCNQ2 pot	KCNQ2 inh
N#CCSc1nc2c(c(=O)n1Cc1ccco1)C1(CCCC1)Cc1ccccc1-2	nt	i
Clc1ccc(Cl)c(OCCCCNCc2ccccc2)c1	nt	i
CC1(C)C(CSc2nc3ccccc3[nH]2)C1(Cl)Cl (centres undefined)	nt	i
O=C(NCc1ccccc1Cl)c1cnccc1C(F)(F)F	7.42*	i
O=C(NCCOC12CC3CC(CC(C3)C1)C2)c1cccc(Br)c1	-7.21	-7.21*
CC(=O)N1CCc2cc(Br)cc(S(=O)(=O)N3CCc4ccccc43)c21	0.88	i
c1ccc(CNc2ncnc3ccccc23)cc1	1.06	i
Cc1nn(Cc2ccccc2)c(Cl)c1/C=C/C(=O)OC(C)C(=O)N1CCCC1 (centres undefined)	0.48	i
CCn1c(CSCc2ccc(C)cc2)nnc1SCC(=O)N1CCN(c2ccccc2)CC1	-7.82	-7.82*
CCN(CC)S(=O)(=O)c1cccc(-c2nnc(SCC#N)n2Cc2ccccc2)c1	-5.67	-5.67*
O=C(CCCN1CCOCC1)c1ccc2c(c1)OCCO2	0.39	i
O=C(NCC1(c2ccccc2)CCCC1)C(=O)NCC1(c2ccccc2)CCCC1	nt	i
CC(=O)NC(CC(=O)Oc1ccc(C)cc1Br)c1ccccc1 (centres undefined)	nt	i
Cc1ccc(S(=O)(=O)N2CCCC2C(=O)NCc2ccccc2Cl)cc1 (centres undefined)	-6.56	-6.56*
Brc1ccccc1OCCNCc1ccccc1	nt	i
O=C(NCc1cccs1)C12CC3CC(CC(C3)C1)C2	0.94	i
Cc1ccc(C(=O)COC(=O)C2C3C=CC(C3)C2C(=O)OCC(=O)c2ccc(C)c(C)c2)cc1C (centres undefined)	-7.48	-7.48*
COc1ccc(C(CCNCc2ccccc2)c2ccc(F)cc2)cc1 (centres undefined)	nt	i
CCCc1cc(C(=O)N2CCN(c3ccccc3C)CC2)cs1	-5.69	-5.69*
CCOc1ccc(C2(C)CC(=O)N(C)C2=O)cc1 (centres undefined)	0.62	i
Cc1ccc(S(=O)(=O)CCC(=O)c2ccc(F)cc2)cc1	nt	i
CCN(CC)CCNC(=O)c1cc(-c2ccco2)nc2ccccc12	0.72	i
COc1cccc(C(=O)Nc2cccc3ccccc23)c1OC	-6.19	-6.19*
COC(=O)C1=C(C(=O)OC)SC(=C2C(=S)C(C)(C)N(C(=O)C(C)C)c3ccccc32)S1	nt	i
NC(=O)C1CCN(CC(=O)Nc2nc(-c3ccccc3)cs2)CC1	nt	i
SMILES	KCNQ2 pot	KCNQ2 inh
Cc1ccc(-n2cc(CNCCc3cscn3)c(-c3ccc(F)cc3)n2)cc1	-6.78	-6.78*
O=C(NC1CCSC1=O)C1CCCCC1 (centres undefined)	1.53	i
N/C(=N\OC(=O)CCC1CCCC1)c1cccc([N+](=O)[O-])c1	5.82*	i
CCc1ccc(/C=C2/C(=O)N(c3ccccc3)C(=S)N2CC(=O)OC)s1	nt	i
COc1ccc2[nH]c3c(c2c1)CCN1C(=O)N([C@@H](C)C(=O)NCCc2ccc(F)cc2)C(=O)[C@]31C	-7.04	-7.04*
COC(=O)C1CN(C(=O)COc2ccc(C)cc2)c2ccccc2O1 (centres undefined)	0.07	i
OC(CNCC1CCCO1)COc1ccc(OCC(O)CNCC2CCCO2)cc1 (centres undefined)	0.91	i
O=C(CCSCc1ccc(Cl)cc1)NCc1cccs1	nt	i
CON(C)S(=O)(=O)c1ccc2c(c1)N(Cc1ccc(C)cc1)C(=O)C1CCCN21 (centres undefined)	nt	i
CCOC(=O)C1CCN(C(=O)CCC(=O)NNc2nc3ccccc3c3nc(C)nn23)CC1	1.05	i
COc1ccc2nc(/N=C/c3c(C)[nH]n(-c4ccc(C)cc4)c3=O)sc2c1	21.1*	i
CCN(CC(=O)Nc1ccc(OC)cc1)C(=O)c1oc2c(Cl)cccc2c1C	0.26	i
O=C(NCC1CCCO1)c1cc(-c2ccccc2)nc2ccc(Br)cc12 (centres undefined)	-7.4	-7.4*
CCCCCCCCCCn1c2c(c(=N)c3c1CCC3)CCC2	32*	i
CCOc1cccc(/C=N/Nc2nc(N3CCCC3)nc(N3CCCC3)n2)c1O	1.29	i
O=C(O)c1ccc(COc2c(F)c(F)cc(F)c2F)cc1	-9.04	-9.04*
Cc1nc2c(-c3ccc(F)cc3)c(C)nn2c(C)c1CCC(=O)N1CCN(c2ccccc2)CC1	nt	i
Cc1cc2c(c(=O)o1)C(c1ccc([N+](=O)[O-])o1)C(C#N)=C(N)O2 (centres undefined)	7.7*	i
CCN(CC)CCN1C(=O)c2oc3ccccc3c(=O)c2C1c1cccc(Br)c1 (centres undefined)	1.16	i
COc1ccc(C(CNC(=O)c2ccc3c(c2)C(=O)N(CCC(C)C)C3=O)N2CCOCC2)cc1 (centres undefined)	-5.75	-5.75*
O=C(NCC(c1ccc(F)cc1)N1CCOCC1)c1cc(F)c(F)c(F)c1F (centres undefined)	nt	i
